Results with a measured potency or affinity are listed apart.
Legend:
Staphylococcus aureus = conditions: Concentration 32 ug.mL-1;; ASSAY_TEST Inhibition of Bacterial Growth; detection method Absorption (OD600); MEDIA CAMHB; plate type 384well; NBS; CORNING #3640; time 18 hr
Escherichia coli = conditions: Concentration 32 ug.mL-1;; ASSAY_TEST Inhibition of Bacterial Growth; detection method Absorption (OD600); MEDIA CAMHB; plate type 384well; NBS; CORNING #3640; time 18 hr

Cc1ccccc1Oc1nccn2c(=O)n(CC(=O)Nc3ccc(C(C)C)cc3)nc12
Inhibition (Staphylococcus aureus): -1.76%
Inhibition (Escherichia coli): -10.99%

O=C(Cn1nc2c(SC3CCCCC3)nccn2c1=O)N1CCN(c2ccccc2)CC1
Inhibition (Staphylococcus aureus): 2.31%
Inhibition (Escherichia coli): 0.18%

Cc1ccc(NC(=O)Cn2nc3ccc(-c4ccc(C)c(C)c4)nn3c2=O)cc1
Inhibition (Staphylococcus aureus): 12.01%
Inhibition (Escherichia coli): -5.02%

CC(C)CCNC(=O)Cn1nc2n(Cc3cccs3)c(=O)c3sccc3n2c1=O
Inhibition (Staphylococcus aureus): 3.31%
Inhibition (Escherichia coli): -5.47%

CCOc1ccc(NC(=O)Cn2nc3c(Sc4cccc(F)c4)nccn3c2=O)cc1
Inhibition (Staphylococcus aureus): 1.32%
Inhibition (Escherichia coli): -8.75%

CC1CC(C)CN(c2nccn3c(=O)n(CC(=O)Nc4cccc(C(F)(F)F)c4)nc23)C1 (stereo not given)
Inhibition (Staphylococcus aureus): 16.31%
Inhibition (Escherichia coli): 0.9%

CSc1cccc(NC(=O)Cn2nc3c(SCc4ccc(Cl)cc4)nccn3c2=O)c1
Inhibition (Staphylococcus aureus): -9.65%
Inhibition (Escherichia coli): -9.35%

CCc1nnc2c(SCC(=O)Nc3ccc(C)cc3Cl)nc3ccccc3n12
Inhibition (Staphylococcus aureus): 2.52%
Inhibition (Escherichia coli): 2.69%

COc1ccccc1N1CCN(C(=O)CSc2nc3ccccc3n3c(C(C)C)nnc23)CC1
Inhibition (Staphylococcus aureus): 1.01%
Inhibition (Escherichia coli): 3.41%

O=C(CSc1nnc2c3cc(-c4ccccc4)nn3ccn12)Nc1cccc(Br)c1
Inhibition (Staphylococcus aureus): 9.78%
Inhibition (Escherichia coli): 2.01%

COc1cccc(Cn2nc3c(=O)n(-c4cccc(Cl)c4C)ccn3c2=O)c1
Inhibition (Staphylococcus aureus): -6.87%
Inhibition (Escherichia coli): -16.22%

COc1ccccc1NC(=O)Cn1c(=O)c2nnc(C(C)C)n2c2ccccc21
Inhibition (Staphylococcus aureus): 22.81%
Inhibition (Escherichia coli): -0.08%

COc1cccc(Oc2nccn3c(=O)n(CC(=O)Nc4cc(C)c(Cl)cc4OC)nc23)c1
Inhibition (Staphylococcus aureus): -12.26%
Inhibition (Escherichia coli): -0.57%

CCc1nnc2c(=O)n(CC(=O)Nc3ccc(C(C)C)cc3)c3ccccc3n12
Inhibition (Staphylococcus aureus): 12.36%
Inhibition (Escherichia coli): 0.11%

O=C(Cn1nc2c3cc(-c4ccc(F)cc4)nn3ccn2c1=O)NCc1ccccc1Cl
Inhibition (Staphylococcus aureus): 7.18%
Inhibition (Escherichia coli): -0.1%

CCCc1nnc2c(=O)n(CC(=O)Nc3ccc(Br)cc3F)c3ccccc3n12
Inhibition (Staphylococcus aureus): -16.77%
Inhibition (Escherichia coli): -13.67%

Cc1cc2nn(CC(=O)Nc3cc(F)ccc3C)c(=O)n2c(Nc2ccc(F)c(C)c2)n1
Inhibition (Staphylococcus aureus): 9.03%
Inhibition (Escherichia coli): -0.59%

CCOC(=O)c1ccc(NC(=O)Cn2nc3c(N4CCOCC4)nccn3c2=O)cc1
Inhibition (Staphylococcus aureus): 2.06%
Inhibition (Escherichia coli): -3.52%

CCc1ccccc1NC(=O)Cn1nc2c(SCc3ccc(Cl)cc3)nccn2c1=O
Inhibition (Staphylococcus aureus): 9.03%
Inhibition (Escherichia coli): -5.25%

Cc1cccc(C)c1NC(=O)Cn1nc2ccc(SCc3ccc(Cl)cc3)nn2c1=O
Inhibition (Staphylococcus aureus): -3.66%
Inhibition (Escherichia coli): -13.3%

Cc1cc2nn(CC(=O)Nc3ccccc3F)c(=O)n2c(Nc2ccc(F)c(C)c2)n1
Inhibition (Staphylococcus aureus): 11.73%
Inhibition (Escherichia coli): -0.72%

Cc1ccc(-c2cc3c4nn(CC(=O)Nc5ccccc5Br)c(=O)n4ccn3n2)cc1C
Inhibition (Staphylococcus aureus): 9.34%
Inhibition (Escherichia coli): -2.39%

COc1ccccc1-n1ccn2c(SCc3ccccc3C)nnc2c1=O
Inhibition (Staphylococcus aureus): 16.46%
Inhibition (Escherichia coli): -2.58%

Cc1ccc(-c2cc3c4nn(CC(=O)NCc5ccccc5Cl)c(=O)n4ccn3n2)cc1C
Inhibition (Staphylococcus aureus): 0.72%
Inhibition (Escherichia coli): 0.46%

CCOc1ccccc1NC(=O)Cn1nc2c3c4c(sc3ncn2c1=O)CCCC4
Inhibition (Staphylococcus aureus): -4.82%
Inhibition (Escherichia coli): -7.86%

COc1ccc(NC(=O)CSc2nc3ccccc3n3c(C(C)C)nnc23)cc1Cl
Inhibition (Staphylococcus aureus): -3.22%
Inhibition (Escherichia coli): -5.08%

Cc1ccc(NC(=O)Cn2nc3ccc(SCc4ccc(Cl)cc4)nn3c2=O)cc1C
Inhibition (Staphylococcus aureus): 4.09%
Inhibition (Escherichia coli): -6.92%

O=C(Cn1nc2nc(Nc3ccc(F)cc3)ccn2c1=O)Nc1ccc(F)cc1
Inhibition (Staphylococcus aureus): -16.48%
Inhibition (Escherichia coli): -2.62%

Cc1ccc(NC(=O)CSc2nc3ccccc3n3c(C(C)C)nnc23)c(Cl)c1
Inhibition (Staphylococcus aureus): -3.19%
Inhibition (Escherichia coli): -0.25%

Cc1ccc(-c2cc3c4nnc(CCC(=O)N5CCN(c6ccccn6)CC5)n4ccn3n2)cc1C
Inhibition (Staphylococcus aureus): -0.56%
Inhibition (Escherichia coli): -4.11%

CCOc1ccc(NC(=O)Cn2c(=O)c3nnc(C(C)C)n3c3ccccc32)cc1
Inhibition (Staphylococcus aureus): 13.61%
Inhibition (Escherichia coli): 5.76%

O=C(CSc1nnc2c(=O)n(-c3cccc(F)c3)ccn12)Nc1ccc(Br)cc1F
Inhibition (Staphylococcus aureus): 15.57%
Inhibition (Escherichia coli): -1.22%

COC(=O)c1ccc(NC(=O)Cn2nc3c4sc(N5CCCC5)nc4ncn3c2=O)cc1
Inhibition (Staphylococcus aureus): -12.82%
Inhibition (Escherichia coli): -9.22%

Cc1cccc(Cn2nc3n(CCc4ccccc4)c(=O)c4sccc4n3c2=O)c1
Inhibition (Staphylococcus aureus): -3.57%
Inhibition (Escherichia coli): -0.08%

O=C(Cn1nc2c(Sc3ccccc3)nccn2c1=O)Nc1cccc(Cl)c1F
Inhibition (Staphylococcus aureus): 9.57%
Inhibition (Escherichia coli): -0.62%

Cc1ccc(-c2cc3c4nn(CC(=O)Nc5ccc(F)cc5Cl)c(=O)n4ccn3n2)cc1
Inhibition (Staphylococcus aureus): -0.44%
Inhibition (Escherichia coli): -5.61%

Cc1ccc(Oc2nccn3c(=O)n(CC(=O)N4CCN(c5ccccc5F)CC4)nc23)cc1
Inhibition (Staphylococcus aureus): 10.22%
Inhibition (Escherichia coli): -0.59%

Cc1ccc(NC(=O)Cn2nc3c(SC4CCCCC4)nccn3c2=O)cc1F
Inhibition (Staphylococcus aureus): 10.42%
Inhibition (Escherichia coli): -1.05%

Cc1cc(C)cc(Nc2nc(C)cc3nn(CC(=O)Nc4cc(F)cc(F)c4)c(=O)n23)c1
Inhibition (Staphylococcus aureus): 7.68%
Inhibition (Escherichia coli): -2.61%

CCOc1ccc(-n2ccn3c(SCC(=O)c4cc(C)c(C)cc4C)nnc3c2=O)cc1
Inhibition (Staphylococcus aureus): 7.6%
Inhibition (Escherichia coli): -6.02%

Cc1ccc(CN(c2ccccc2)S(=O)(=O)c2ccc3nncn3c2)cc1
Inhibition (Staphylococcus aureus): 12.66%
Inhibition (Escherichia coli): -4.44%

CC(C)CCNC(=O)CSc1nnc2c(=O)n(-c3ccc(F)cc3)ccn12
Inhibition (Staphylococcus aureus): 8.18%
Inhibition (Escherichia coli): -2.32%

Cc1nnc2c(=O)n(CC(=O)Nc3cccc(Br)c3)c3ccccc3n12
Inhibition (Staphylococcus aureus): 15.88%
Inhibition (Escherichia coli): -0.63%

Cc1ccc(Sc2nccn3c(=O)n(CC(=O)Nc4cc(Cl)ccc4C)nc23)c(C)c1
Inhibition (Staphylococcus aureus): -0.43%
Inhibition (Escherichia coli): -11.77%

CC1CC(C)CN(c2nccn3c(=O)n(CC(=O)NCc4ccccc4Cl)nc23)C1 (stereo not given)
Inhibition (Staphylococcus aureus): 3.32%
Inhibition (Escherichia coli): 2.48%

Cc1ccc(NC(=O)Cn2nc3c(Oc4cccc(C)c4C)nccn3c2=O)c(Br)c1
Inhibition (Staphylococcus aureus): 0.42%
Inhibition (Escherichia coli): -4.42%

CCc1ccc(N(Cc2ccc(OC)cc2)S(=O)(=O)c2cccn3c(C)nnc23)cc1
Inhibition (Staphylococcus aureus): 5.17%
Inhibition (Escherichia coli): -2.97%

CCC(C)NC(=O)Cn1nc2n(CCC(=O)NC3CCCCC3)c(=O)c3ccccc3n2c1=O (stereo not given)
Inhibition (Staphylococcus aureus): -5.52%
Inhibition (Escherichia coli): -15%

O=C(Cn1nc2c3c4c(sc3ncn2c1=O)CCCC4)Nc1ccc2c(c1)OCO2
Inhibition (Staphylococcus aureus): -0.05%
Inhibition (Escherichia coli): -3.47%

COc1ccc(N(Cc2cccc(F)c2)S(=O)(=O)c2ccc3nncn3c2)cc1
Inhibition (Staphylococcus aureus): -9.11%
Inhibition (Escherichia coli): 1.35%

CCOc1ccc(-n2ccn3c(SCC(=O)Nc4ccccc4C(F)(F)F)nnc3c2=O)cc1
Inhibition (Staphylococcus aureus): 16.73%
Inhibition (Escherichia coli): 2.18%

CSc1cccc(NC(=O)Cn2nc3c(SC4CCCCC4)nccn3c2=O)c1
Inhibition (Staphylococcus aureus): -5.93%
Inhibition (Escherichia coli): -5.86%

Cc1ccc(NC(=O)Cn2c(=O)c3nnc(C(C)C)n3c3ccccc32)cc1C
Inhibition (Staphylococcus aureus): 7.95%
Inhibition (Escherichia coli): 6.48%

COc1ccc(N(Cc2cccc(OC)c2)S(=O)(=O)c2ccc3nnc(C)n3c2)cc1
Inhibition (Staphylococcus aureus): -9.05%
Inhibition (Escherichia coli): 0.15%

COc1ccc(OC)c(NC(=O)Cn2nc3c4cc(-c5ccc(C)c(C)c5)nn4ccn3c2=O)c1
Inhibition (Staphylococcus aureus): 0.06%
Inhibition (Escherichia coli): -4.32%

CC(C)(C)Sc1ccc2nn(CC(=O)Nc3ccccc3C(F)(F)F)c(=O)n2n1
Inhibition (Staphylococcus aureus): 6.28%
Inhibition (Escherichia coli): -2.49%

Cc1cc(C)cc(N(Cc2cc(F)cc(F)c2)S(=O)(=O)c2cccn3c(C)nnc23)c1
Inhibition (Staphylococcus aureus): 9.54%
Inhibition (Escherichia coli): -1.86%

Cc1cc(C)cc(N(Cc2cc(C)ccc2C)S(=O)(=O)c2cccn3c(C)nnc23)c1
Inhibition (Staphylococcus aureus): 6.88%
Inhibition (Escherichia coli): -2.32%

Cc1ccccc1N1CCN(c2nccn3c(=O)n(CC(=O)Nc4cccc(C(C)C)c4)nc23)CC1
Inhibition (Staphylococcus aureus): 14.78%
Inhibition (Escherichia coli): -9.47%

CC(C)c1nnc2c(SCC(=O)Nc3ccc(Cl)cc3C(F)(F)F)nc3ccccc3n12
Inhibition (Staphylococcus aureus): 2.01%
Inhibition (Escherichia coli): -15.72%

O=C(Cn1nc2c(SCc3ccc(Cl)cc3)nccn2c1=O)N1CCN(c2ccccc2)CC1
Inhibition (Staphylococcus aureus): -0.6%
Inhibition (Escherichia coli): -2.68%

Cc1ccc(Cl)cc1NC(=O)Cn1nc2c3c4c(sc3ncn2c1=O)CCCCC4
Inhibition (Staphylococcus aureus): 5.6%
Inhibition (Escherichia coli): -1.7%

CCc1ccc(N(Cc2ccc(F)cc2)S(=O)(=O)c2cccn3c(CC)nnc23)cc1
Inhibition (Staphylococcus aureus): 19.9%
Inhibition (Escherichia coli): -4.69%

CCCc1nnc2c(=O)n(CC(=O)Nc3ccc(C(C)=O)cc3)c3ccccc3n12
Inhibition (Staphylococcus aureus): 1.62%
Inhibition (Escherichia coli): 1.52%

Cc1cc(C)c(NC(=O)Cn2nc3c4cc(-c5ccc(C)c(C)c5)nn4ccn3c2=O)c(C)c1
Inhibition (Staphylococcus aureus): -7.12%
Inhibition (Escherichia coli): -12.18%

Cc1cc2nn(CC(=O)NCc3ccccc3)c(=O)n2c(-c2ccc(C(F)(F)F)cc2)n1
Inhibition (Staphylococcus aureus): 13.36%
Inhibition (Escherichia coli): -8.01%

Cn1c(=O)c2ccc(C(=O)NC3CCCCC3)cc2n2c(=O)n(Cc3cccc(C(F)(F)F)c3)nc12
Inhibition (Staphylococcus aureus): 12.74%
Inhibition (Escherichia coli): -0.17%

Cc1cc(C)cc(NC(=O)Cn2nc3c4cc(-c5ccc(Cl)cc5)nn4ccn3c2=O)c1
Inhibition (Staphylococcus aureus): 2.02%
Inhibition (Escherichia coli): 6.23%

Cc1nc(-c2ccccc2)cc2nn(CC(=O)Nc3ccc4c(c3)OCO4)c(=O)n12
Inhibition (Staphylococcus aureus): 14.7%
Inhibition (Escherichia coli): -4.44%

Cc1ccc(-c2cc3c4nnc(SCC(=O)Nc5ccc(C#N)cc5)n4ccn3n2)cc1
Inhibition (Staphylococcus aureus): -4.94%
Inhibition (Escherichia coli): -8.26%
